# Measurements from PubChem BioAssay (NCATS).
# Results filed as inconclusive are left out. Values without a mark were called inactive. The call rests on the fitted dose curve; in most records, active means well fitted cell-killing curve with a large enough effect; inconclusive means small, poorly fitted or top-dose-only effect; inactive means flat fitted curve, though single readings scatter.
# Assay: MultiTox-Fluor Cytotoxicity Assay - LYMP1-001 - Live Cells (AID 947);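 further: 0% = DMSO only and full inhibition = tetraoctylammonium bromide control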
# Conditions: LYMP1-001 lymphoblastoid cells, live-cell protease fluorescence viability; series mostly up to 92.2 µM; activity change, negative = cytotoxicity: at the top concentration
# Description: NIH Chemical Genomics Center [NCGC]
# NIH Molecular Libraries Screening Centers Network [MLSCN]
# National Institutes of Environmental Health Sciences [NIEHS]
# National Toxicology Program [NTP]
# We have developed a 1536-well cell-based assay for quantitative high throughput screening (qHTS) against a number of cell lines to determine in vitro cytotoxicity of small molecules. This particular assay uses a human lymphoblastoid cell line (LYMP1-001) purchased from Coriell Institute.
# NCGC Assay Protocol Summary:
# The MultiTox-Fluor Cytotoxicity Assay (Promega) is a homogeneous method to simultaneously measure the relative number of live and dead cells in culture by detecting changes in cell membrane integrity. There are two fluorogenic peptide substrates in the assay reagent. Viable cells are determined when the cell-permeant substrate (GF-AFC) enters the cell and is cleaved by protease from live cells resulting in liberated fluorophore. This live-cell protease activity restricted to viable cells is proportional to cell number. The dead cells are determined by using fluorogenic cell-impermeant peptide substrate (bis-AAF-R110) which cleaved by dead cell proteases leaking from damaged cell membrane.
# Using the MultiTox-Fluor Cytotoxicity Assay, the relative number of live cells was measured in the lymphoblastoid cell line with complete culture medium following compound treatment for 16 hours. The assay was performed in opaque black Kalypsys 1536-well plates. In the screen, tetraoctylammonium bromide was used as positive control. Library compounds were measured for their ability to cause acute toxicity in the cell line, as reflected by a decrease in live cell protease activity, in a concentration-dependent manner. […] AC50 values were determined from concentration-response data modeled with the standard Hill equation.
# qHTS protocol for MultiTox-Fluor Cytotoxicity assay
# [Step] [Parameter] [Value] [Description]
# 1. Reagent; 5 uL; 2500 lymphoblastoid cells/well
# 2. Time; 5 hr; 37 C incubation
# 4. Controls; 23 nL; Tetraoctylammonium bromide 6.4pM to 92 uM
# 5. Time; 16 hr; 37 C incubation
# 6. Reagent; 5 uL; MuliTox-Fluor Assay reagent
# 7. Time; 60 min; Room Temperature
# 8. Detection; live-cell fluorescence (Ex/Em=405/510); EnVision plate reader
# Keywords: cell viability, cytotoxicity, lymphoblastoid cell line, fluorescence, NTPHTS, NTPHTS_NCGC, NIEHS, EPA, DSSTox, MLSMR, MLSCN, NIH Roadmap, qHTS, NCGC
row,Compound,"activity change, negative = cytotoxicity [%]"
1,O=C(O)CCCCC1CCSS1 (stereo unspecified),15.6
2,CCCCOC(=O)c1ccc(N)cc1,-11.5
3,CCCCCCCC(=O)OCC(COC(=O)CCCCCCC)OC(=O)CCCCCCC,-19.9
4,O=C1c2cccc(O)c2C(=O)c2c(O)cccc21,-14.1
5,Cc1c(N(C)C)c(=O)n(-c2ccccc2)n1C,0.6
6,O=C1C(c2[nH]c3ccccc3c2O)=Nc2ccccc21,8.32
7,CC(=O)Nc1cccc(O)c1,-6.45
8,COc1ccc(O)cc1,4.24
9,Nc1ccc(S(=O)(=O)c2ccc(N)cc2)cc1,9.29
10,O=C(c1ccccc1)C(O)c1ccccc1 (stereo unspecified),-16.6
11,CCCC(O)C(CC)CO (stereo unspecified),3.51
12,CC(=O)Nc1ccc(C(=O)O)cc1,8.6
13,CCCCCC(N)=O,-7.08
14,Cc1cc(C)nc(NS(=O)(=O)c2ccc(N)cc2)n1,2.94
15,CC(=O)OCC(COC(C)=O)OC(C)=O,-3.77
16,CCN(CC)C(=O)c1cccc(C)c1,4.99
17,Cc1cc(=O)[nH]c(=S)[nH]1,7.38
18,C=CCNC(N)=S,-7.64
19,FC(F)(F)C(Cl)Br (stereo unspecified),-15.2
20,CC(=O)Nc1ccccc1,-9.95
21,CC1CC(OC(=O)c2ccccc2O)CC(C)(C)C1 (stereo unspecified),-16.8
